Experimental findings from publication PMC7826789 (International Journal of Molecular Sciences, 2021) are described below.

Holding throughout (details): Compound Concentration (nM):1000
Assay [1] deals with LRRK2.
The test system of assay [2] is LTK.
The test system of assay [3] is LYN.
Assay [4] concerns T1, LZK.
T1 construct: gene MAP3K13

Assay [5] concerns MAK.
The test system of assay [6] is MAP3K15.
Assay [7] has as its system MAP3K1.
The subject of assay [8] is MAP3K2.
The subject of assay [9] is MAP3K3.
The subject of assay [10] is MAP3K4.
Assay [11] deals with MAP4K2.
Assay [12] concerns MAP4K3.
Assay [13] has as its system MAP4K4.
Assay [14] deals with MAP4K5.
Assay [15] concerns MAPKAPK2.
For assay [16], the system named is MAPKAPK5.
Assay [17] concerns MARK1.
Assay [18] deals with MARK2.
Assay [19] relates to MARK3.
Assay [20] has as its system MARK4.
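Further: KINOMEscan scanMAX binding as percent activity remaining versus control; lower means stronger binding.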

With `CC(C)COC(=O)c1ccc2c(c1)/C(=C/Nc1ccc(S(N)(=O)=O)cc1)C(=O)N2` [GW416981X], the “Percent Control” value in assay [1] was 56%; in assay [2], 100%; in assay [3], 100%; in [4] it was 100%; in assay [5], 100%; in assay [6], 100%. Further, the “Percent Control” value in assay [7] came to 67%; in assay [8], 66%; in assay [9] it was 90%; in [10] it was 100%; in assay [11], 76%; in assay [12], 95%. For the same molecule, the “Percent Control” value in [13] was 86%; in [14], 87%; in [15], 100%; in assay [16], 100%; in assay [17], 100%; in [18], 73%. Also, the “Percent Control” value in assay [19] was 93%; in [20] it was 81%.
On to `COc1cccc(-n2ncc3c(N/N=C/c4ccncc4)ncnc32)c1` [GW784752X], for which the “Percent Control” value in assay [1] was 91%; in assay [2], 100%; in [3], 58%; in [4], 100%; in [5] it was 100%; in [6], 97%. Besides, the “Percent Control” value in assay [7] is 70%; in assay [8], 100%; in assay [9], 84%; in [10] it was 89%; in assay [11], 95%; in [12], 100%. Moreover, the “Percent Control” value is 96% in assay [13]; 100% in assay [14]; 88% in assay [15]; 89% in [16]; 100% in [17]; 100% in assay [18]. The entries for the “Percent Control” value in assay [19] and in [20] were 100% and 84%, respectively.
Turning to `Cl.O=C(Nc1ccc(Oc2ccc3[nH]c(NC(=O)c4ccccc4)nc3c2)cc1)Nc1cc(C(F)(F)F)ccc1F` [GW709042A], the “Percent Control” value in [1] was 39%; in assay [2], 9.5%; in [3], 72%; in assay [4], 100%; in [5], 100%; in [6], 100%. The “Percent Control” value in assay [7] is recorded as 57%; in assay [8], 100%; in assay [9] it was 84%; in [10], 100%; in assay [11], 88%; in assay [12], 100%. For the same molecule, the “Percent Control” value in [13] was 100%; in assay [14], 99%; in assay [15], 100%; in assay [16], 100%; in assay [17] it was 61%; in assay [18] it was 100%. Moreover, the “Percent Control” value in [19] is 91%; in assay [20], 76%.
Turning to `CCS(=O)(=O)c1ccc(OC)c(Nc2ncc(-c3cccc(F)c3)o2)c1` [GW621970X], the “Percent Control” value in [1] is 90%; in [2], 100%; in assay [3] it was 36%; in assay [4], 100%; in assay [5], 100%; in assay [6], 95%. In addition, the “Percent Control” value was found to be 80% in assay [7]; 100% in [8]; 100% in [9]; 100% in assay [10]; 91% in [11]; 100% in [12]. Also, the “Percent Control” value was 100% in assay [13]; 100% in [14]; 92% in assay [15]; 94% in [16]; 96% in assay [17]; 100% in [18]. Besides, the “Percent Control” value in assay [19] was 100%; in [20], 92%.
For the molecule `CCS(=O)(=O)c1ccc(OC)c(Nc2ncc(-c3cccc(OC)c3)o2)c1` [GW580509X], the “Percent Control” value was 100% in [1]; 100% in assay [2]; 53% in [3]; 100% in assay [4]; 100% in [5]; 100% in assay [6]. Also, the “Percent Control” value was 68% in assay [7]; 100% in assay [8]; 100% in assay [9]; 100% in assay [10]; 89% in [11]; 100% in assay [12]. Besides, the “Percent Control” value in assay [13] was 100%; in assay [14] it was 100%; in assay [15], 96%; in assay [16], 100%; in assay [17], 100%; in assay [18], 100%. Further, the entries for the “Percent Control” value in [19] and in assay [20] were 100% and 99%, respectively.
`NS(=O)(=O)c1ccc(N/N=C2\C(=O)Nc3ccc(C(=O)NCc4ccncc4)cc32)cc1` [GW300657X]: the “Percent Control” value in assay [1] was 69%; in assay [2], 100%; in assay [3] it was 81%; in assay [4] it was 72%; in [5], 100%; in [6] it was 80%. For the same molecule, the “Percent Control” value turned out to be 67% in assay [7]; 87% in [8]; 72% in assay [9]; 99% in assay [10]; 84% in assay [11]; 99% in assay [12]. The “Percent Control” value in assay [13] was 88%; in [14], 96%; in assay [15] it was 100%; in [16], 89%; in [17], 100%; in assay [18], 91%. The “Percent Control” value in [19] is 63%; in assay [20] it was 91%.
Regarding `CN1CCN(C(=O)c2ccc(NC(=O)Nc3ccc(N(C)c4ccnc(Nc5ccc(CS(C)(=O)=O)cc5)n4)cc3)cc2)CC1.Cl` [GW830263A], the “Percent Control” value in assay [1] was 74%; in assay [2] it was 85%; in assay [3], 71%; in assay [4] it was 70%; in assay [5], 64%; in assay [6] it was 86%. Moreover, the “Percent Control” value was 83% in [7]; 38% in [8]; 57% in [9]; 4% in assay [10]; 43% in assay [11]; 25% in assay [12]. For the same molecule, the “Percent Control” value in assay [13] is 33%; in assay [14] it was 32%; in assay [15] it was 100%; in [16], 84%; in assay [17] it was 44%; in assay [18], 84%. The entries for the “Percent Control” value in [19] and in assay [20] were 43% and 92%, respectively.
For the molecule `NS(=O)(=O)c1ccc(N/N=C2\C(=O)Nc3ccc(-c4cnco4)cc32)cc1` [GW276655], the “Percent Control” value in assay [1] was 44%; in assay [2], 100%; in assay [3], 100%; in assay [4] it was 62%; in assay [5] it was 100%; in [6], 75%. Moreover, the “Percent Control” value in [7] came to 100%; in [8] it was 79%; in assay [9] it was 74%; in assay [10], 82%; in assay [11], 80%; in assay [12] it was 85%. Further, the “Percent Control” value was 62% in [13]; 84% in assay [14]; 100% in assay [15]; 100% in assay [16]; 44% in assay [17]; 85% in assay [18]. Also, the “Percent Control” value in assay [19] was 100%; in [20], 68%.
With `Cc1cc(O)cc(C)c1/C=C/c1cncc(C(N)=O)c1` [GW435821X], the “Percent Control” value was 81% in [1]; 100% in assay [2]; 38% in assay [3]; 100% in [4]; 100% in [5]; 100% in [6]. Besides, the “Percent Control” value in assay [7] was 65%; in assay [8] it was 79%; in assay [9], 59%; in assay [10], 100%; in assay [11] it was 56%; in assay [12], 81%. In addition, the “Percent Control” value in assay [13], in assay [14], in assay [15], in [16], in assay [17] and in assay [18] was 100% throughout. Besides, the “Percent Control” value in assay [19] is 91%; in assay [20], 78%.
As to `CN(C)c1cc2c(Nc3ccc4c(cnn4Cc4ccccc4)c3)ncnc2cn1` [GW282974X], the “Percent Control” value in assay [1] was 97%; in assay [3], 89%; in assay [4], 100%; in assay [5] it was 98%; in [6], 100%; in [8], 90%. In addition, the “Percent Control” value in assay [9] was 73%; in assay [10], 88%; in [11] it was 92%; in assay [12], 100%; in assay [13], 76%; in assay [14], 98%. Besides, the “Percent Control” value in assay [15] is 69%; in [16] it was 90%; in assay [17], 100%; in assay [18], 97%; in [19] it was 100%; in [20], 90%.
In the case of `COc1cc(C)c(N(C)C(=O)CN(C)C)cc1Nc1nc(Nc2cccc(F)c2C(N)=O)c2cc[nH]c2n1` [GSK2219385], the “Percent Control” value in [1] is 11%; in assay [2] it was 74%; in assay [3], 100%; in assay [4], 80%; in assay [5] it was 100%; in [6], 98%. The “Percent Control” value is recorded as 83% in assay [7]; 93% in [8]; 67% in [9]; 90% in [10]; 100% in [11]; 100% in assay [12]. In addition, the “Percent Control” value in assay [13] was 100%; in assay [14], 100%; in assay [15], 83%; in assay [16], 92%; in [17] it was 100%; in [18], 95%. The “Percent Control” value in [19] and in assay [20] was 89% each time.
